We go through 110 molecules from PubChem BioAssay AID1045 (SRMLSC, 2008).

The whole screen tested about 1,500 compounds, of which about 1,400 (93%) were called active. The rule behind the calls is not given here. So high a share suggests a set chosen from earlier hits. Only a sample is shown. Entries with a potency or affinity are not part of this list.

A short description of this test: viability of HCT116 lacking mutant beta-catenin – cell-based, human colon tumor, dose response (AID 1045). Conditions: HCT116 beta-catenin knockout viability, CellTiter-Glo, 60 h; series mostly up to 30 µM.
In the case of `c1ccc(-c2cc3n(c2)CCc2ccccc2-3)cc1`, the call was inactive.
The same measure for `CC(C[N+](C)(C)C)OC(N)=O` (stereo not given): “inactive”; for `CC1CCN(CC(=O)N2c3ccccc3CCc3ccccc32)CC1`: “inactive”.
Consider `O=C(CSc1nnc(-c2ccccc2Cl)o1)Oc1ccc(Br)cc1`, for which the molecule was called inactive.
For the molecule `Cc1ccc(C(=O)Nc2ccccc2C(=O)NC(C(=O)O)C(C)C)cc1` (stereo not given), the outcome was inactive.
Regarding `CCOC(=O)Nc1ccc(C)cc1Br`, the call was inactive.
Consider `Cc1nn(C(=O)N2CCOCC2)c(C)c1C`, for which the outcome was inactive.
Take `O=S(=O)(NCCc1csc(-c2cccnc2)n1)c1ccc2c(c1)OCCO2`: the molecule was classed as inactive.
As for `CCOc1ccccc1NC(=O)Cn1cnc2c(nnn2-c2cccc(OC)c2)c1=O`, the outcome was inactive.
The same measure for `COCCn1c(=NC(=O)CSCC(=O)Nc2cc(C)on2)sc2cc(C(=O)OC)ccc21`: “inactive”.
`CCOc1c(OC)ccc2c3c(c(=O)oc12)CCCC3`: the result was inactive.
As to `CCOc1ccc(C2/C(=C(\O)c3c(C)[nH]c(C(=O)OC)c3C)C(=O)C(=O)N2CCN(C)C)cc1` (stereo not given), the call was inactive.
Turning to `COC(=O)c1cn(NC(=O)c2cc(OC)c(OC)c(OC)c2)c(=O)c2ccccc12`, the call was inactive.
`Cc1[nH]nc2c1C(c1ccsc1C)C(C#N)=C(N)O2` (stereo not given): the molecule was classed as inactive.
Turning to `CC(C)CCCCCCNC(=S)Nc1ccc(S(=O)(=O)N2CCOCC2)cc1`, the molecule was classed as inactive.
Turning to `CC(=O)c1c(C)nc(-c2ccc(Cl)cc2Cl)n1O`, the outcome was inactive.
The same measure for `Cc1cc(NC(=O)CSc2nc(-c3cccnc3)ccc2C#N)no1`: “inactive”.
With `[N-]=[N+]=NC1C[C@H](n2ccc(=O)[nH]c2=O)O[C@@H]1CO` (stereo not given in full), the molecule was classed as inactive.
Take `COC(=O)c1cccc(N2C(=O)C(Cl)=C(N3CCOCC3)C2=O)c1`: the outcome was inactive.
Turning to `CS(=O)(=O)c1nc(-c2cccs2)cc(C(F)(F)F)n1`, the molecule was called inactive.
Consider `N#CC(c1ccc(Cl)nn1)c1ccc(Cl)cc1Cl` (stereo not given), for which the molecule was called inactive.
As to `CCCCN(C)C(=O)C1CCC(=O)N(c2cc(OC)c(OC)c(OC)c2)C1c1ccc(OC)cc1` (stereo not given), the molecule was classed as inactive.
The same measure for `COCCNC(=O)NC1(C(F)(F)F)Oc2ccc(Cl)cc2O1` (stereo not given): “inactive”; for `O=C(NCc1ccc(F)cc1)C1C2C=CC3(CN(Cc4cccnc4)C(=O)C13)O2` (stereo not given): “inactive”.
With `COC(=O)c1ccc(/C=C(\C#N)C(=O)NC(C)c2ccccc2)cc1` (stereo not given), the result was inactive.
With `COC(=O)c1ccc(Oc2nc(C(N)=O)cc(-c3ccccc3)n2)cc1` the entry was “inactive”.
With `CC(C)(C)c1ccc(CNc2ccc([N+](=O)[O-])cn2)cc1`, the call was inactive.
For the molecule `Cc1ccc(CNc2ccc(O)cc2)cc1`, the molecule was classed as inactive.
The same measure for `CCN(CCNC(=O)Nc1ccc(Cl)cc1)c1ccccc1`: “inactive”; for `O=C(c1nnc(Cc2ccc(Cl)cc2)o1)N1CCc2ccccc2C1`: “inactive”.
Turning to `CN1CCN(c2nc(N3CCN(c4ccccc4)CC3)ncc2F)CC1`, the molecule was classed as inactive.
Take `CNC(=O)C1C(=S)NC(N)=C(C#N)C1c1ccccc1` (stereo not given): the call was inactive.
As to `CCC(Sc1nc2sc(C(=O)OC)c(C)c2c(=O)n1N)C(=O)N(CC)CC` (stereo not given), the result was inactive.
For `Cc1cc(NS(=O)(=O)c2ccccc2)cc(Cl)c1O`, the result was inactive.
Regarding `O=C(NNc1nc2cc3c(cc2s1)OCO3)c1cccc(F)c1`, the call was inactive.
`COc1ccc(C(=O)OC2CCN(c3ncc(C(F)(F)F)cc3Cl)CC2)cc1`: the call was inactive.
For `COc1ccc(CCN2C(=O)CN(Cc3ccccc3)CC2=O)cc1OC`, the molecule was called inactive.
Turning to `O=C(NCCOc1ccccc1)C(c1ccccc1)c1ccccc1`, the outcome was inactive.
Take `Cc1cc2ncn(C(=O)N3CCC(C)CC3)c2cc1C`: the molecule was classed as inactive.
Regarding `COC(C)(C)[C@H](O)COc1c2ccoc2cc2oc(=O)ccc12`, the call was inactive.
The same measure for `CCOC(=O)c1[nH]c2ccc(OC)cc2c1NC(=S)N1CCN(c2ccccc2)CC1`: “inactive”; for `Oc1ccc(C=Nc2ccc3ncccc3c2)c(O)c1`: “inactive”.
For `CCN(CC)S(=O)(=O)c1ccc(-c2nnc(SCc3nnc(-c4ccccc4)o3)o2)cc1`, the call was inactive.
For the molecule `CN(C)c1nn(C(=O)Nc2cccc(C(F)(F)F)c2)cc1-c1ccccc1`, the result was inactive.
As for `O=C(Nc1cccc(C(F)(F)F)c1)C12CC3CC(CC(C3)C1)C2`, the result was inactive.
The same measure for `CCCCCn1c(Sc2ccccc2)nc2c1c(=O)[nH]c(=O)n2C`: “inactive”; for `CC(C(=O)NC(=O)NCc1ccccc1)N1C(=O)c2ccccc2C1=O` (stereo not given): “inactive”.
As to `Cc1cc(NC(=O)Cn2c(=O)n(Cc3ccccc3)c(=O)c3ccccc32)no1`, the call was inactive.
In the case of `Cc1cc(Cl)ccc1N=c1ssnc1Cl`, the result was inactive.
Regarding `CCN(CC)C(=O)CCCOc1ccc(Cl)cc1Cl`, the outcome was inactive.
As to `O=C(Nc1cccc2ccccc12)N1CCN(Cc2ccc3c(c2)OCO3)CC1`, the outcome was inactive.
`COc1ccc(C(C)=O)cc1CSc1nc2ccccc2o1`: the molecule was called inactive.
The same measure for `CCOC(=O)C1=C(C)NC(=S)N(C(C)=O)C1c1ccc(Cl)cc1` (stereo not given): “inactive”.
With `Cc1cc(C)c2c(=O)n(CC(=O)N3CCC(Cc4ccccc4)CC3)sc2n1` the entry was “inactive”; with `Cc1sc2c(=O)n3c(nc2c1C(=O)NCCCN1CCOCC1)CCCCC3`, “inactive”.
The same measure for `CCCCNS(=O)(=O)c1ccc2nc(-c3cccnc3)cc(C(=O)NC3CC3)c2c1`: “inactive”; for `O=C(NCc1ccccn1)c1c(O)c2cccc3c2n(c1=O)CC3`: “inactive”; for `CNC(=S)N/N=C(\C)c1ccc(N2CCOCC2)cc1`: “inactive”.
Turning to `COc1cccc(OCC(=O)NN=C2c3ccccc3-c3ccccc32)c1`, the molecule was classed as inactive.
As for `O=C(CSc1ncnc2c1nnn2-c1ccc(F)cc1)NCC1CCCO1` (stereo not given), the molecule was called inactive.
Take `Cc1cc(NC(=O)c2sc(Nc3cccc(C(F)(F)F)c3)nc2N)no1`: the call was inactive.
On to `COc1ccc(Nc2oc(COc3ccc(Cl)cc3)nc2C#N)cc1`, for which the call was inactive.
As to `CCCn1c(SCC(=O)c2ccc3c(c2)NC(=O)CO3)nc2ccccc21`, the molecule was called inactive.
Regarding `C=CCNc1nc(Nc2ccc(-c3nc4ccccc4o3)cc2)nc(N2CCOCC2)n1`, the call was inactive.
The same measure for `CCOC(=O)c1c(C2COc3ccccc3O2)csc1NC(=O)c1ccccc1` (stereo not given): “inactive”; for `O=C(CCNc1cc(Cl)cc(Cl)c1)c1ccco1`: “inactive”; for `O=C(NCc1ccc2c(c1)OCO2)c1ccc2c(c1)C(=O)N(CC1CCCO1)C2=O` (stereo not given): “inactive”.
The same measure for `COC(=O)COc1ccc(S(=O)(=O)NCc2ccncc2)cc1`: “inactive”; for `C=CCNC(=O)c1ccccc1NC(=O)c1ccccc1C`: “inactive”.
Turning to `CCOc1ccc(N(CC(=O)NC2CCCCCC2)S(=O)(=O)c2c(C)noc2C)cc1`, the result was inactive.
Take `Nc1c(NCCN2CCOCC2)c2ccccc2oc1=O`: the result was inactive.
Consider `COc1cccc2cc(C(=O)N(C)C)c(=O)oc12`, for which the result was inactive.
`Cc1[nH]nc2c1C(C1CC=CCC1)C(C#N)=C(N)O2` (stereo not given): the result was inactive.
The same measure for `Cc1cc(C)c2c(=O)n(CC(=O)NCCCN3CCOCC3)sc2n1`: “inactive”; for `N/C(=N\c1nc(C(F)(F)F)cc(=O)[nH]1)Nc1ccc(Cl)cc1`: “inactive”.
With `OCCn1c(C(F)(F)F)nc2ccccc21` the entry was “inactive”.
The same measure for `COC(=O)Nc1nc2c(s1)CCCC2`: “inactive”; for `O=C(N/N=C/c1ccc(O)c(O)c1O)/C(=C/c1ccc([N+](=O)[O-])cc1)NC(=O)c1ccccc1`: “inactive”; for `COc1ccc(N2CCN(C(c3cc(OC)ccc3OC)c3nnnn3CC3CCCO3)CC2)cc1` (stereo not given): “inactive”.
For `Cc1cccc(CS(=O)(=O)c2nnc([C@H](Cc3ccccc3)NC(=O)OC(C)(C)C)o2)c1`, the molecule was classed as inactive.
Turning to `CCCCS/C(N)=N/N=C/c1ccccc1O`, the result was inactive.
The same measure for `CC(C)c1cc(=O)oc2c3c4c(cc12)CCCN4CCC3`: “inactive”.
Regarding `CN1/C(=C\C(=S)NC(=O)c2ccc([N+](=O)[O-])cc2)C(C)(C)c2ccccc21`, the outcome was inactive.
`O=S(=O)(c1cccc2ccccc12)N1CCSC1`: the result was inactive.
Turning to `CCCCn1c(=NC(=O)c2ccco2)c(C(=O)OCC)cc2c(=O)n3ccccc3nc21`, the molecule was classed as inactive.
Take `Cc1cc(Nc2ccccc2)nn1C(=O)c1ccccc1`: the outcome was inactive.
The same measure for `CCCC(=O)Nc1ccc(C)c(O)c1`: “inactive”.
`COC(=O)c1cc(OC)c(OC)cc1NC(=O)c1ccccc1`: the call was inactive.
On to `OC1(c2cccc(C(F)(F)F)c2)CCN(c2ccc(-c3ccccc3)nn2)CC1`, for which the outcome was inactive.
For `CCN(CC)c1ccc(N=Cc2ccc(N(CC)CC)cc2O)cc1`, the result was inactive.
In the case of `CCCCNC(=O)Nc1c(C(=O)OC)[nH]c2ccc(C)cc12`, the result was inactive.
With `CN(C)S(=O)(=O)c1cccc(NC(=O)COC(=O)c2cccc(S(=O)(=O)N3CCc4ccccc4C3)c2)c1`, the outcome was inactive.
`c1ccc2c(c1)CCCC2C1=NCCN1` (stereo not given): the molecule was classed as inactive.
With `O=C(Nc1cccc2ccccc12)c1onc2c1CCCC2`, the outcome was inactive.
Regarding `COc1ccc(NC(=O)CCCn2c(=O)c3sccc3n(Cc3ccccc3)c2=O)cc1`, the call was inactive.
Take `OC1C2CN3CCN(C2)CC1(Cc1ccccc1)C3` (stereo not given): the molecule was called inactive.
Turning to `O=C(c1ccc2c(=O)n(CC3CCCO3)c(=S)[nH]c2c1)N1CCN(c2ccccc2)CC1` (stereo not given), the molecule was classed as inactive.
Regarding `CCOC(=O)N1CCN(C(=O)c2nn(-c3ccc(C)cc3)c(=O)c3c2c2ccccc2n3C)CC1`, the call was inactive.
Consider `C=CCNc1nnc(SC2CC(=O)N(c3ccc(OC)cc3)C2=O)s1` (stereo not given), for which the molecule was classed as inactive.
As to `Cc1c(Cl)ccc2sc(NC(=O)CN3C(=O)c4ccccc4C3=O)nc12`, the molecule was classed as inactive.
For the molecule `COc1ccc(S(=O)(=O)CCC(=O)N(C)c2ccc(OC)cc2OC)cc1`, the call was inactive.
As to `CCCCN1C[C@H](O)[C@@H](O)[C@H](O)[C@H]1CO`, the result was inactive.
With `O=C(COC(=O)c1cccnc1Nc1cccc(C(F)(F)F)c1)NCc1ccc2c(c1)OCO2` the entry was “inactive”.
Take `O=C(COC(=O)c1c2c(nc3ccccc13)CCCC2)Nc1ccc2c(c1)OCO2`: the result was inactive.
Consider `CCOC(=O)Cn1c2ccccc2c2nc3ccccc3nc21`, for which the outcome was inactive.
With `Cc1ccc(Cn2nc(C)c(NC(=O)CSc3nc4c(c(C(F)(F)F)n3)CCc3ccccc3-4)c2C)cc1`, the outcome was inactive.
`COc1ccc(CCn2c(N)c(C(=O)NCc3ccco3)c3nc4ccccc4nc32)cc1OC`: the result was inactive.
With `COc1ccccc1CN=Cc1[nH]c2ccc(Br)c(Cl)c2c1O`, the molecule was called inactive.
The same measure for `COc1ccc(C(=O)OCC(=O)c2cc(OC)ccc2OC)c(OC)c1`: “inactive”; for `O=C1[C@H]2[C@H]3[C@H](O)[C@H](O)C/C(=N\OC[C@@H](O)COCc4ccco4)[C@@H]3CC[C@H]2C(=O)N1c1ccc(F)cc1F`: “inactive”.
